Compound activity from PubChem.
Compounds with a hit are over-represented: about 21% of the library has one in this group of screens.
TDP1 cell CPT – DT40-hTDP1 cell growth loss with CPT; chicken DT40 Tdp1-/-;hTDP1 cells + 20 nM CPT, ATP luminescence, 48 h; Potency, µM (series often up to 46.2 µM), hits mostly inhibitors; 12% of 420,000 active; AID 686979; also: nearly all actives have a fitted effect of over 55% in size
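Cell growth measured by CellTiter-Glo luminescence after a minimum 48 h, 37 C compound exposure with 20 nM CPT in Tdp1-knockout DT40 cells stably expressing hTDP1, seeded 400/well; qHTS titration format.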
RORg inh – ROR gamma (mouse) transcription inhibition; P51450; Drosophila S2 Gal4-RORgamma UAS-luciferase reporter, 20 h; Potency, µM (top dose mostly 53.6 µM), actives largely listed as inhibitors; 5.4% of 310,000 active; also: nearly all actives have a fitted effect of over 60% in size
Target sequence (P51450 whole entry, looked up, the tested form may be a part): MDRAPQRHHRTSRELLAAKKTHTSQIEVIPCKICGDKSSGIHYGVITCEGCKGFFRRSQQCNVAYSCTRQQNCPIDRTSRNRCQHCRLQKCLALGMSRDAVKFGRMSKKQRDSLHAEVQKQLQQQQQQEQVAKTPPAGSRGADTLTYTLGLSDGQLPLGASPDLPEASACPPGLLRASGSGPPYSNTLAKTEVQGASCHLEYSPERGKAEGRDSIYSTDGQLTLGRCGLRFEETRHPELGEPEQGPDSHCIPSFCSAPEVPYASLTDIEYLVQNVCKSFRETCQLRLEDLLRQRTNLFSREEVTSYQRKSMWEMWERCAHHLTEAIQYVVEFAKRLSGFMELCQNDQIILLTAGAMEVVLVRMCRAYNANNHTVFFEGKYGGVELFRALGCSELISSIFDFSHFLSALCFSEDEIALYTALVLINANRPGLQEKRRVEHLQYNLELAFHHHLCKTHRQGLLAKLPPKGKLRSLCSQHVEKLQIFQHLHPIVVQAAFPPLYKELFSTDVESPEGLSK
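Luciferase reporter read in Schneider cells carrying Gal4-RORγ (mouse) and UAS-Photinus luciferase; cells given compound 1 h before 700 uM copper sulfate induction, then incubated 20 h at ambient temperature.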
ELG1 repair inh – inhibitors of ELG1-dependent DNA repair in HEK293T cells. Potency, µM (highest dose often 46.1 µM), most hits filed as inhibitors. HEK293T ELG1-luciferase reporter, luminescence, 16 h; DNA damage induced by 5-fluorouridine. AID 504467. 2.3% of 330,000 active; also: nearly all actives have a fitted effect of over 55% in size
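HEK293T cells expressing luciferase-tagged ELG1 (2,000/well) received 5-Fluorouridine plus compound or DMSO for 16 hr at 37 °C. Luciferase was read by ONE-Glo luminescence after 30 min at room temperature.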
IL1B secr inh – blocks inflammasome-driven IL-1 beta release | 4.7% of 360,000 active | THP-1 LPS/ATP IL-1B secretion, AlphaLISA, 16 h; stronger effect = lower value | activity change, % at 57.5 µM; in the data active = activity change below about -50%; inconclusive = mostly about -30% to -49%
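Secreted IL-1B measured by AlphaLISA bead assay after 16 h compound exposure of THP-1 cells; compounds (final up to 57.5 uM) added 1 h before LPS (250 ng/mL) and ATP (1.25 mM) stimulation; lower signal means less secretion.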
Gal4-VP16 FLuc – Gal4-VP16 reporter inhibition counter-screen; Drosophila S2 Gal4-VP16 UAS-luciferase, luminescence, 20 h; Potency, µM (highest dose often 53.6 µM), usual class: inhibitors; 3.5% of 310,000 active;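 also: Gal4-VP16 expression switched on by copper sulfate through the metallothionein promoter; nearly all actives have a fitted effect of over 50% in size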
TDP1 cell noCPT – qHTS for Inhibitors of human tyrosyl-DNA phosphodiesterase 1 (TDP1): qHTS in cells in absence of CPT; 15% of 420,000 active; DT40 Tdp1-/- hTDP1 cells, no CPT, ATP luminescence, 48 h; AID 686978, 2013; Potency, µM (series often up to 46.2 µM), usual class: inhibitors; also: nearly all actives have a fitted effect of over 55% in size
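Readout: luminescence from CellTiter-Glo after 30 min in the dark at RT. Cells: DT40 Tdp1-/- with stable hTDP1, 400/well. Exposure: compounds alone, ≥48 hr, 37 °C.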
Numbers stand for hits; . = inactive; ? = inconclusive; / = no result given; ! = not active in a repeat; [ ] = remark or other dose. Unless noted, calls follow the shape of the dose curve; as a rule, active = well fitted curve in the direction sought with a large enough effect; inconclusive = small, poorly fitted or top-dose-only effect, or another doubt; inactive = no such curve, though single readings can be large; an effect the other way counts as inactive or inconclusive.

SMILES | TDP1 cell CPT | RORg inh | ELG1 repair inh | IL1B secr inh | Gal4-VP16 FLuc | TDP1 cell noCPT
O=C(CCNC(=O)C1CCN(S(=O)(=O)c2ccccc2)CC1)NCCc1cccc(F)c1 | ? | . | . | . | . | 26µM
COc1ccc(N=Cc2nc(-c3ccccc3)oc2OC(=O)c2ccccc2)cc1 | 21µM | . | ? | . | ? | 23µM
COc1ccc(CCNC(=O)CCCCn2c(=O)c3ccccc3n(Cc3cc(C)ccc3C)c2=O)cc1OC | . | / | / | / | / | .
CC(C)c1ccc(C(C(=O)NC2CCCCC2)N(C(=O)c2csnn2)C2CC2)cc1 (stereo not drawn) | ? | . | . | . | . | ?
CCOc1ccc2oc(=O)cc(CN3CCN(c4ccc(Cl)cc4)CC3)c2c1 | 23.1µM | / | / | / | / | 25.9µM
COc1ccc(C)cc1NC(=O)C(OC(=O)c1ccc([N+](=O)[O-])o1)c1ccccc1 (stereo not drawn) | 16.4µM | . | . | . | . | ?
O=C1c2ccccc2C(=O)c2c1ncn2-c1ccccc1 | 5.8µM | 11µM | . | . | ? | 5.2µM
O=C(c1ccco1)N1CCC2(CCCN(c3ccccc3)C2)CC1 | . | . | / | / | . | ?
O=C(N[C@@H](Cc1ccccc1)C(=O)N[C@@H](Cc1ccccc1)C(=O)O)OCc1ccccc1 | . | / | . | . | / | .
COc1ccccc1NC(=O)c1nc[nH]c1C(=O)Nc1ccccc1OC | . | 2µM | . | . | ? | ?
COc1cc(NC(=O)C(Cc2ccccc2)NS(=O)(=O)c2cccs2)cc(OC)c1 (stereo not drawn) | 23µM | / | / | / | / | .
O=C(NCC(c1cccnc1)N1CCN(c2ccc(F)cc2)CC1)c1cccc(Cl)c1 (stereo not drawn) | 16µM | . | . | . | . | 10µM
COc1cc(OC)c(OC)cc1/C=C/c1nc2cc3ccccc3cc2c(=O)n1-c1ccc(Cl)cc1 | 13µM | / | / | / | / | 16.4µM
CCOc1ccc(CNC(=O)Cn2ccc3cc(S(=O)(=O)N4CCCCCC4)ccc32)cc1 | 16µM | . | ? | ? | ? | 26µM
Cc1cc(C(=O)N(CCC#N)Cc2cccs2)no1 | . | . | . | . | . | .
CCc1ccc(C(=O)C(C)OC(=O)CNS(=O)(=O)c2ccc(C)cc2)cc1 (stereo not drawn) | . | / | . | . | / | .
O=C(Cn1c(=O)c(C(F)(F)F)nc2ccccc21)Nc1cccc(Br)c1 | . | / | / | / | / | .
CCOc1ccc(-c2cnc(NCc3ccc(C(F)(F)F)cc3)n2C)cc1 | 5.2µM | / | / | / | / | 5.8µM
C[C@@H]1CN([C@@H](C)CO)S(=O)(=O)c2ccc(Br)cc2O[C@H]1CN(C)C(=O)C1CCCCC1 | 26µM | / | / | . | / | 16µM
CCn1c(SCC(=O)Nc2nc3ccccc3s2)nc2c(c1=O)SC(C)C2 (stereo not drawn) | 0.73µM | ? | ? | ? | . | 23µM
COCC(=O)N(C)C[C@H]1Oc2cc(C#Cc3cccnc3)ccc2S(=O)(=O)N([C@H](C)CO)C[C@H]1C | . | / | / | . | / | ?
CC(=O)N1CCC(=NNC(=O)c2cc3ccccc3cc2O)CC1 | . | 10µM | . | . | . | ?
COc1ccc2nc3n(c(=O)c2c1)-c1ncccc1C(=O)NC3CC(C)C (stereo not drawn) | . | / | / | . | / | .
Cc1ccccc1OCC(O)COc1ccccc1C | ? | / | / | . | / | 21µM
Cn1c(C(=O)NCCCN2CCc3ccccc3C2)cc2c(=O)n(C)c3ccccc3c21 | ? | . | . | -53.2 | . | ?
SMILES | TDP1 cell CPT | RORg inh | ELG1 repair inh | IL1B secr inh | Gal4-VP16 FLuc | TDP1 cell noCPT
CCN(Cc1ccccc1)c1ccc(/C=N/NS(=O)(=O)c2cccc([N+](=O)[O-])c2)cc1 | . | . | . | . | . | .
CCc1ccccc1NC(=O)CN(c1ccccc1OC)S(=O)(=O)c1ccc(C)cc1 | ? | / | / | / | / | 18µM
O=C(N/N=C/c1nn(-c2ccccc2)cc1-c1ccc(Cl)cc1)c1ccncc1 | / | . | . | / | . | /
Cc1ccc(Cn2c(C)c(C(=O)NCc3cccc(C(F)(F)F)c3)sc2=O)cc1 | . | / | / | . | / | .
COc1ccc(CCC(=O)Nc2ccccc2C(F)(F)F)cc1 | . | . | . | . | . | .
O=C(Nc1cccc(C(F)(F)F)c1)C1Cc2c(-c3cccc(F)c3)ccnc2O1 (stereo not drawn) | ? | / | / | . | / | ?
Cc1ccccc1N(Cc1cc(=O)[nH]c2ccccc12)C(=O)CCl | / | ? | 10.3µM | / | . | /
C=CCOc1ccc2ccccc2c1CNn1cn[nH]c1=S | . | .[1.91 µM] | . | . | ? | .
COc1ccc(C2C=C(c3ccccc3)Nc3nc(NC(C)=O)nn32)cc1 (stereo not drawn) | . | . | . | / | . | ?
Cc1noc(C)c1CSc1ccccc1C(=O)N(C)CC(=O)Nc1cccc(F)c1 | . | / | . | . | / | .
CCCCn1nc(C(=O)N(C)Cc2nc3ccccc3c(=O)[nH]2)c2ccccc2c1=O | . | / | / | . | / | .
C=CCOC(=O)C1=C[C@H](c2ccc(C(F)(F)F)cc2)[C@@H](CCCO)[C@H](OCC)O1 | 23.1µM | ? | . | . | ? | ?
CCn1c2ccccc2c2cc(/C=N/NC(=O)c3ccccc3C)ccc21 | 2.59µM | ? | . | . | ? | 2.59µM
CC(=O)c1cc(NC(=O)c2ccc(C)cc2)c(=O)oc1/C=C/N(C)C | . | ? | ? | . | . | .
CCCCCCCc1cc2c(cn1)=C(OC)C(C)(OC(C)=O)C(=O)C=2Cl (stereo not drawn) | / | . | / | / | . | /
Brc1ccc(-c2c[n+]3c(n2-c2ccccc2)SCC3)cc1 | 5.8µM | . | ? | / | . | 5.8µM
Cc1ccc(S(=O)(=O)N2CCN(C(=O)c3ccccc3)CC2)c(C)c1NS(C)(=O)=O | ? | . | . | . | . | .
Cc1ccc2sc(N(CCCN(C)C)C(=O)c3ccc(S(=O)(=O)N(C)C)cc3)nc2c1C | . | . | . | . | . | .
CC(C)NC(=O)C1CCN(C(=O)c2cnn(-c3ccccc3)c2-n2cccc2)CC1 | . | / | / | / | / | .
CCOC(=O)c1sc2nc(-c3ccccc3)ccc2c1N | . | 2.5µM | ? | . | ? | .
COc1ccccc1C(=O)CC(=O)C(=O)Nc1cccc([N+](=O)[O-])c1C | 16µM | 7.1µM | 18µM | . | 13µM | 12µM
ClCCl | / | . | / | / | . | /
C[C@@H]1CN([C@H](C)CO)S(=O)(=O)c2ccc(C3=CCCCC3)cc2O[C@H]1CN(C)C(=O)Cc1cccnc1 | ? | / | / | . | / | 26µM
